The campaign covered roughly 310,000 compounds. About 14,000 (4.5%) showed an effect of 50% or more. Effects have a minus sign here. The entries come from a sample that favours strong results as a whole. Where a SMILES comes first, the peptide text is derived from it. [ ]: non-standard residue; d: D form. The star is where a group is joined. ξ: configuration not given here. Cbz = O=C(OCc1ccccc1)*; ξV = CC(C)C(N)C(=O)O
molecular target: human ether-à-go-go-related gene (hERG) potassium channel (human, UniProt Q12809); test: primary screen, population patch clamp on CHO cells stably expressing hERG; higher = less effect of the substance
Sequence (Q12809 whole entry, looked up): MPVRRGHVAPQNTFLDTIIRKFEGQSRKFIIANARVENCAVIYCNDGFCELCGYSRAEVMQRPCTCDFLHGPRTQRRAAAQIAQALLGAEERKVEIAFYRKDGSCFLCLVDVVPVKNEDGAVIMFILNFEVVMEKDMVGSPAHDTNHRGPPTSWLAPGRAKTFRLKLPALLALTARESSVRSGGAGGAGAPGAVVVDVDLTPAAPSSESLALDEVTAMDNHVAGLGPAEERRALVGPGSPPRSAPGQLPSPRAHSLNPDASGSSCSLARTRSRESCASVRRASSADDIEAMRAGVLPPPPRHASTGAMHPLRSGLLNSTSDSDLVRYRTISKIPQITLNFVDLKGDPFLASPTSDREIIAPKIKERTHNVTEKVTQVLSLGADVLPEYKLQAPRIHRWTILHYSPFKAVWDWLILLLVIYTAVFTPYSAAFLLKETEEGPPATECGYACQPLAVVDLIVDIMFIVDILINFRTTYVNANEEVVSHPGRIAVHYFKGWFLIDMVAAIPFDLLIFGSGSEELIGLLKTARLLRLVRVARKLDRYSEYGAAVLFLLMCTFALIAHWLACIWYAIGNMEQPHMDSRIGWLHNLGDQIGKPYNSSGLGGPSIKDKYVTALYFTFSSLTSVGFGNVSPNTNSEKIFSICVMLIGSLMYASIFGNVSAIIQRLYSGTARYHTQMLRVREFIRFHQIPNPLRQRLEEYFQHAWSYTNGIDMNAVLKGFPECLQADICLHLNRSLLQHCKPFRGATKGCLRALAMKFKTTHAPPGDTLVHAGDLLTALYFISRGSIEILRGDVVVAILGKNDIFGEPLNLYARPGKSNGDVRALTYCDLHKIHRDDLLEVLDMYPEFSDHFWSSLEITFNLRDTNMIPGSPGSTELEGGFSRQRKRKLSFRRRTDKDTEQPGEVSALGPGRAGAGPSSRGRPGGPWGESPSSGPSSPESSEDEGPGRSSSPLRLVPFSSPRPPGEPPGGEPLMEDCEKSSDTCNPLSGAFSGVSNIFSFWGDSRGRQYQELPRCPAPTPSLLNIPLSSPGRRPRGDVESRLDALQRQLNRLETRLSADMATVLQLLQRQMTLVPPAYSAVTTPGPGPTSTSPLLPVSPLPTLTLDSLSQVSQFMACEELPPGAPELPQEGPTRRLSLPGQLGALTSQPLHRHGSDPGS
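Further: peak tail current of the secondary pulse compared with the same well before compound.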

| Structure (SMILES) | hERG current change (%, negative = inhibition) at 10uM [%] |
| --- | --- |
| Cc1nc2ncnn2c(N2CCC(C(=O)NCC3CCCO3)CC2)c1Cc1ccccc1 (centres unmarked) | -17.6 |
| COc1cc(C)ccc1OCCOCCOc1cccc2ccc(C)nc12.O=C(O)C(=O)O | -29.3 |
| COc1ccc(-c2cc3c(=O)n(CC(=O)Nc4cccc(Cl)c4)nc(C)n3n2)cc1 | 14.8 |
| Cn1c(=O)c2c(nc(CN3CCN(c4cccc(Cl)c4)CC3)n2CCc2ccccc2)n(C)c1=O | -20.1 |
| CCc1ccc(C(=O)COC(=O)C2CCN(c3ccc(C(F)(F)F)cn3)CC2)cc1 | -18 |
| CCN(CC)S(=O)(=O)c1ccc2c(c1)nc(CCC(=O)OCC(=O)Nc1cc(OC)cc(OC)c1)n2C | -48.5 |
| N=c1occ(C(=O)c2cc(F)ccc2O)cc1C(=O)NC1CCCCC1 | 0.995 |
| COC(=O)CNC(=O)C(NC(=O)OCc1ccccc1)C(C)C (centres unmarked) (Cbz-[ξV]-Gly-OMe) | 16.1 |
| Cc1cccc(NC(=S)NCCN(C2CCCCC2)C2CCCC2)c1 | -70.3 |
| CN(C)C(=O)NC(O)C(Cl)Cl (centres unmarked) | -2 |
| Cc1cc(C)c(OCC(O)CN2CCN(C(=O)c3ccccc3)CC2)c(C)c1.O=C(O)C(=O)O (centres unmarked) | -46.4 |
| Cc1cccc(CCNC(=O)C2CCCN(c3cnccn3)C2)c1 (centres unmarked) | -11.5 |
| Nc1cc(-c2ccccc2)ccc1O | 22.5 |
| COc1ccc(CCN2CC(O)=C(c3nc(C)cs3)C2=N)cc1OC | -21.8 |
| O=C(NCCN1CCN(c2ccccc2)CC1)Nc1ccccc1Cl | -43.3 |
| COC(=O)/C(=N/Nc1ccccc1C)Sc1nnc(C(O)c2ccccc2)n1-c1ccccc1 (centres unmarked) | 13.3 |
| CN(Cc1ccccc1)C(=O)COC(=O)C1CCN(S(=O)(=O)c2ccc(Cl)c(C(F)(F)F)c2)CC1 | -15.8 |
| NC12CC3CC(C1)CC(CC(=O)O)(C3)C2 | 10.8 |
| C/C(=N\NC(=O)CCc1ccc(S(=O)(=O)N2CCOCC2)cc1)c1ccc(Br)cc1 | 6.98 |
| CC1CCCC(C)N1CC(O)COCC1COc2ccccc2O1.Cl (centres unmarked) | -15.8 |
| CCOC(=O)C1CCCN(C(=O)C2CCN(c3nnc(-n4cccc4)s3)CC2)C1 (centres unmarked) | -48.6 |
| COc1ccc(N(CC(=O)N2CCN(C)CC2)S(=O)(=O)c2cc(C)ccc2OC)cc1Cl | -60.3 |
| COc1cc(OC)c(NC(=O)c2ccco2)cc1Cl | -14.3 |

| Structure (SMILES) | hERG current change (%, negative = inhibition) at 10uM [%] |
| --- | --- |
| O=C(NCC1CCCO1)c1cnn2c(C(F)F)cc(C3CC3)nc12 (centres unmarked) | -2.7 |
| Cc1c(CN2CCCC(CO)(Cc3cccc(Cl)c3)C2)cnn1C (centres unmarked) | -11.2 |
| O=C(NCc1ccc(F)cc1)C(=O)NCC1CCCN1S(=O)(=O)c1ccccc1 (centres unmarked) | -38.2 |
| O=C(NCc1ccco1)c1ccc(S(=O)(=O)c2cccc(S(=O)(=O)N3CCOCC3)c2)cc1 | 2.58 |
| O=C(Nc1cccnc1)c1ccc(N2CCOCC2)c([N+](=O)[O-])c1 | 21.7 |
| CCOC(=O)c1c(C)[nH]c(C(=O)OC(C)C(=O)NCc2ccccc2)c1C (centres unmarked) | 17.4 |
| CN1CCN(CCC(=O)N/N=C/c2cc([N+](=O)[O-])ccc2OC(F)F)CC1 | 1.78 |
| COc1ccc(-c2[nH]ncc2CN(C)CCN2CCOCC2)cc1F | 16.6 |
| Cc1ccc(CSC2=NCCN2C(=O)c2ccc([N+](=O)[O-])cc2)cc1 | -42.9 |
| COc1ccccc1OCC(=O)N1CCN(c2ccccc2OC)CC1 | 1.3 |
| Cc1cccc(/C=C2/Sc3ccc(C(=O)NCCN4CCCC4)cc3NC2=O)c1 | -54.7 |
| Cc1noc(C)c1C(=O)N1CCCC(C(=O)c2cccc(C(F)(F)F)c2)C1 (centres unmarked) | -22.6 |
| O=C(Nc1ccccc1)N1CCCc2ccccc21 | -79.2 |
| COc1ccc(N2CCN(C(=O)c3cccc(F)c3)CC2)c([N+](=O)[O-])c1 | -73.2 |
| COc1ccccc1N1C(=O)CC(N2CCN(c3ccc(Cl)cc3)CC2)C1=O (centres unmarked) | 1.61 |
| CSCCC(NC(=O)c1ccc([N+](=O)[O-])cc1Cl)C(=O)OCC(=O)NCC(F)(F)F (centres unmarked) | -16.7 |
| O=C(CNC(=O)c1ccco1)Nc1cccc(Cl)c1 | -10.8 |
| O=C(O)CCSc1nc2ccccc2n1Cc1ccccc1 | 24.1 |
| CCN1CCN(c2cc(C)c3cc(NC(=O)Cc4ccc(OC)c(OC)c4)ccc3n2)CC1 | -10.5 |
| O=[N+]([O-])c1ccc(N2CCSCC2)cc1 | -10.4 |
| O=C1CC(=C(c2ccccc2)c2ccccc2)C(=O)N1CCCCN1CCN(c2ccccc2)CC1 | -63.3 |
| CCOC(=O)CC(=O)CSc1nc2sc(C)cc2c(=O)n1Cc1ccco1 | -51.5 |
| CC(=O)c1ccc(NC(=S)N2CCN(C(=S)Nc3ccc(C(C)=O)cc3)C(C)C2)cc1 (centres unmarked) | 20.6 |

| Structure (SMILES) | hERG current change (%, negative = inhibition) at 10uM [%] |
| --- | --- |
| O=C(NCC1COCCO1)C1CCN(S(=O)(=O)c2ccccc2)CC1 (centres unmarked) | -7.05 |
| Cc1noc(C)c1NC(=O)NCCN1CCN(Cc2ccccc2)CC1 | 13.7 |
| COc1ccc(NC2C=CS(=O)(=O)C2)cc1 (centres unmarked) | 0.937 |
| CNC(=O)NC(=O)C(C)OC(=O)c1cc2c(s1)CCCCC2 (centres unmarked) | -7.89 |
| CCN(CC)CCCNC(=O)c1[nH]c2ccccc2c1Sc1ccc(Cl)cc1 | -89.5 |
| CCCOc1ccc(C(=O)C(CN2CCOCC2)c2ccccc2)cc1 (centres unmarked) | -8.97 |
| CN(C)CCOc1ccccc1-c1ccccc1.O=C(O)C(=O)O | -4.52 |
| CCN(CC)C(=O)C1CCN(Cc2ccc(OCc3ccccc3)c(OC)c2)CC1.O=C(O)C(=O)O | -32 |
| OCCC1CN(CC2CC2)CCN1Cc1ccc(F)c(F)c1 (centres unmarked) | -25.5 |
| O=C(c1ccco1)N1CCCC(c2nc3c(nnn3Cc3ccc(Cl)cc3Cl)c(=O)[nH]2)C1 (centres unmarked) | -36.1 |
| O=C(c1cccc(S(=O)(=O)N2CCOCC2)c1)N1CCN(S(=O)(=O)c2cccs2)CC1 | 5.04 |
| Cc1c(NC(=O)C(C)OC(=O)CC2CC3CCC2C3)c(=O)n(-c2ccccc2)n1C (centres unmarked) | -9.36 |
| C=CCNC(=S)N1CCN(CCN=CC2=C(O)CC(c3ccc(Cl)cc3)CC2=O)CC1 (centres unmarked) | -66.4 |
| COC(=O)C1=C(c2ccc(OC(F)(F)F)cc2)C[C@@H]2CC[C@H]1N2C(=O)N1CCCCC1 | -56.3 |
| Cc1ccc(N2C(=O)C3C4CC(=O)C(c5ccccc54)C3C2=O)cc1C (centres unmarked) | -12.3 |
| CCOCCCn1c(=NC(=O)c2cccs2)c(C#N)cc2c(=O)n3cccc(C)c3nc21 | -74.1 |
| O=C(CN1CCN(c2ccccc2F)CC1)c1ccc2c(c1)OCO2 | -10.3 |
| O=C(CSc1nc2c(c(C(F)(F)F)n1)CCc1ccccc1-2)NCc1ccco1 | 2.99 |
| Cc1ccc2[nH]c3c(c2c1)SC(C)(C)CC3=O | 3.75 |
| O=C(c1ccc(Cl)c(S(=O)(=O)N2CCCCCC2)c1)N1CCN(c2ccc(O)cc2)CC1 | -50.4 |
| COc1ccc2c(c1)CC/C(=C\c1ccc(C)o1)C2=O | 8.29 |
| Cl.N=c1n(Cc2ccccc2Cl)c2ccccc2n1CC(O)c1ccco1 (centres unmarked) | -56.7 |
| Cc1cccc(CN2CCC(n3nccc3NC(=O)CCCc3ccccc3)CC2)n1 | -20.2 |

| Structure (SMILES) | hERG current change (%, negative = inhibition) at 10uM [%] |
| --- | --- |
| COCCNc1c2c(nc3c(-c4ccccc4)c(C)nn13)CCC2 | 2.2 |
| CCN(CC)CCOC(=O)c1ccc(NC(=O)/C=C/c2cccs2)cc1.Cl | -76.3 |
| N#Cc1c(N)c(C(=O)c2ccc(Cl)cc2)n2c1CCC2 | 5.5 |
| CCOc1cc(C)c(C(C)C)cc1S(=O)(=O)n1ccc(C)n1 | -29.4 |
| COc1ccc(NC(=O)CN(C)C(=O)c2ccccc2SCC(=O)N2CCCC2)cc1 | 10.5 |
| COc1cc(-c2nc3cccc(C)n3c2NCC2CCCO2)ccc1O (centres unmarked) | -51.4 |
| CC[n+]1c(/C=C/C=C/N(C(C)=O)c2ccccc2)sc2ccccc21.[I-] | -69.8 |
| CCC/C=C(\CCC)C(NS(=O)(=O)c1ccc(C(F)(F)F)cc1)c1ccccc1 (centres unmarked) | 15.5 |
| COc1ccccc1C(=O)Nc1ccnn1C1CCN(C(=O)C(C)(C)C)CC1 | -50.4 |
| O=C1c2ccccc2C(=O)N1OCCOCCOCCON1C(=O)c2ccccc2C1=O | -29.2 |
| CCN(C(=O)COC(=O)c1ccc(Cl)cc1N)C1CCCCC1 | -9.34 |
| Cc1ccc(S(=O)(=O)N(CC2CO2)c2ccccc2[N+](=O)[O-])cc1 (centres unmarked) | 13.1 |
| CCSC1=N/C(=C\c2cccc(F)c2)C(=O)S1 | 10.4 |
| CN1CCN(Cc2nc3ccccc3n2C)CC1CCO (centres unmarked) | 3.83 |
| Cc1occc1-c1nnc(SCC(=O)NCCc2ccccc2)o1 | -11.5 |
| O=C(NC1CCN(Cc2ccccc2)CC1)C1CCN(S(=O)(=O)c2cccc3nsnc23)CC1 | -23.7 |
| c1cc(-c2nnn(CCOCCn3nnc(-c4ccncc4)n3)n2)ccn1 | -0.329 |
| Cc1oc(-c2cccc(C(F)(F)F)c2)nc1CN1CCOCC1 | -3.32 |
| O=C(c1cccc(Br)c1)N1CCN(C(=O)c2cccc(Br)c2)CC1 | -28.5 |
| C=CCC1(CC=C)CCCN1Cc1nc(COc2ccccc2)no1 | -11.5 |
| Cc1ccc(C(=O)N(C)Cc2ccc(N3CCOCC3)cc2)cc1S(=O)(=O)NCc1ccccc1 | -55.6 |
| O=C1CC(N2CCN(CCc3ccccn3)CC2)C(=O)N1c1ccc(Cl)cc1 (centres unmarked) | -67.4 |
| CC(C)CN(CCCNC(=O)CN1C(=O)COc2ccc(S(=O)(=O)N3CCC(C)CC3)cc21)CC(C)C | -2.94 |

Source: paper PMC4336329 (PLoS ONE, 2015)
